Measured values: PubChem BioAssay (NCATS)
Results filed as inconclusive are left out. Entries that show only a call come without a potency. Calls of active or inactive are those of the source. Calls come from the whole dose curve; as a rule, active = well fitted inhibition curve with a large enough effect; inconclusive = small, poorly fitted or top-dose-only effect; inactive = no such curve, though single readings can be large or run the other way.

Test: qHTS assay for measurement of the activity of small molecule inhibitors on Zika virus induced Caspase-3 activity in human iPSC derived neural progenitor cells (hNPCs) (AID 1224857); note: nearly all actives have a fitted effect of over 65% in size
Conditions: hNPCs ZIKV-induced caspase-3/7, Caspase-Glo luminescence, 6 h; series mostly up to 45.7 µM
Source text: National Center for Advancing Translational Sciences [NCATS]
Johns Hopkins University School of Medicine
Increase in the Caspase-3 activity indicates an activation of apoptosis cell death pathway caused by Zika virus infection in certain types of neuronal cells including human neural progenitor cells (hNPCs), astrocytes, and astrocytoma cell line (SNB-19). This cell-based caspase-3 activity assay measures the increased caspase-3 activity in the human iPSC derived neural progenitor cells (hNPCs) after a 6-hour Zika virus infection with a luminescence readout. A decrease in the luminescence signal in this assay by small molecule treatment indicates an inhibitory effect of that small molecule on the Zika virus induced caspase-3 activity that may correlate with its effect on reduction of Zika virus caused cell death.
The medium for hNPCs consists of DMEM/F12, N2 supplement (ThermoFisher, Cat.# 17502048), NEAA (ThermoFisher, Cat. # 11140050), 2 ug/ml heparin, 2 uM cyclopamine, and B27 (ThermoFisher, Cat. # 17504044). A Caspase-Glo 3/7 assay kit (catalog number G8092; Promega, Madison, WI) was used to detect caspase-3 activity induced by Zika virus infection in human cells. The reagent mixture was reconstituted as described in the protocol from the manufacturer. Polystyrene tissue culture treated and PDL coated white plates were obtained from Greiner Bio-One (Monroe, NC). Cells were seeded in 384- or 1536-well assay plates and cultured at 37 C with 5% CO2 for 16 to 20 hours. The typical cell seeding density in the 1536-well plate assay is 350 cells/well in 3 ul medium for hNPCs in tissue culture treated plates. Compounds were added to cells and incubated for one hour before addition of ZIKV solution to cells (2 FFU/cell). After incubation at 37 C with 5% CO2 for 6 hours, the reagent mixture of Caspase-Glo 3/7 assay kit was added to each well, followed by incubation at room temperature for 30 minutes. The luminescence intensity of the assay plates was measured using a ViewLux plate reader (PerkinElmer). Data were normalized by using the cell-containing wells without ZIKV as a negative control (0% induction of caspase 3/7 activity) and wells containing ZIKV infected cells (Caspase-3 activity induced) as a positive control (100% induction of caspase 3 activity). The percentage inhibitions of the increased Caspase-3 activity by small molecule inhibitors were then calculated.
Potency is the fitted concentration of half-maximal effect.

Question: With CCCN(CCC)C1CCc2ccc(O)cc2C1 (stereo not given) as the molecule, how does the Potency read?
Answer: inactive

Question: Which Potency does the source give for S=C(NC1CCCCC1)N1CCC(c2cnc[nH]2)CC1 here?
Answer: inactive

Question: With COC(=O)[C@@H](N)CCCN=C(N)N[N+](=O)[O-] as the molecule, how does the Potency read?
Answer: inactive

Question: With O=c1[nH]c2ccc(Cl)cc2c(N[C@@H]2CN3CCC2CC3)c1-c1nc2ccccc2[nH]1 as the molecule, how does the Potency read?
Answer: inactive

Question: With N#C[C@H](O[C@@H]1O[C@H](CO[C@@H]2O[C@H](CO)[C@H](O)[C@H](O)[C@H]2O)[C@H](O)[C@H](O)[C@H]1O)c1ccccc1 as the molecule, how does the Potency read?
Answer: inactive

Question: For CNCCc1ccc(O)c(O)c1, which Potency is on record?
Answer: inactive

Question: Which Potency does the source give for O=C(Nc1ccccc1-c1ccc(Cl)cc1)c1cccnc1Cl here?
Answer: inactive

Question: For CCN(CC)C(=O)c1ccc(C2=CC3(CCNCC3)Oc3cccc(O)c32)cc1, which Potency is on record?
Answer: inactive

Question: For CN(C)[C@@H]1C(=O)C(C(N)=O)=C(O)[C@@]2(O)C(=O)C3=C(O)c4c(O)cccc4[C@@](C)(O)[C@H]3[C@H](O)[C@@H]12, which Potency is on record?
Answer: inactive

Question: For CO[C@H]1CCC(O[C@H]2C[C@H]([C@]3(C)CC[C@]4(C[C@H](O)[C@@H](C)[C@@H]([C@@H](C)C=C(C)C(=O)[C@H](C)C[C@H](C)C(=O)O)O4)O3)O[C@]3(O[C@@H]([C@H]4O[C@@](O)(CO)[C@H](C)C[C@H]4C)C[C@H]3C)[C@H]2C)O[C@H]1C (stereo not given in full), which Potency is on record?
Answer: inactive

Question: For C=C[C@@H]1CN2CCC1C[C@H]2[C@H](O)c1ccnc2ccccc12 (stereo not given in full), which Potency is on record?
Answer: inactive

Question: For C=CC(=O)NCNC(=O)C=C, which Potency is on record?
Answer: inactive

Question: For CNCCc1c[nH]c2ccc(O)cc12, which Potency is on record?
Answer: inactive

Question: With CCCN1CCO[C@@H]2c3cc(O)ccc3OC[C@@H]21 as the molecule, how does the Potency read?
Answer: inactive

Question: With O=C(Nc1ccncc1)C(=O)c1cn(Cc2ccc(Cl)cc2)c2ccccc12 as the molecule, how does the Potency read?
Answer: inactive

Question: For O=C(Oc1ccc([N+](=O)[O-])cc1)N1CCC(C(O)(c2ccc3c(c2)OCO3)c2ccc3c(c2)OCO3)CC1, which Potency is on record?
Answer: inactive

Question: Which Potency does the source give for Cc1c(C(=O)c2cccc3ccccc23)c2cccc3c2n1[C@H](CN1CCOCC1)CO3 here?
Answer: inactive

Question: Which Potency does the source give for CN1[C@H]2CC(O)C[C@H]1[C@H]1O[C@H]12 (stereo not given in full) here?
Answer: inactive

Question: Which Potency does the source give for CC(O)=C(C#N)C(=O)Nc1cc(Br)ccc1Br here?
Answer: inactive

Question: With C[C@]12CC[C@@H]3[C@@H](CCC4=CC(=O)CC[C@@H]43)[C@@H]1CC[C@@H]2OC(=O)CCc1ccccc1 as the molecule, how does the Potency read?
Answer: inactive

Question: With C[N+](C)(C)CC(=O)O as the molecule, how does the Potency read?
Answer: inactive

Question: With COC1=CC(C)=C[C@@H](C)[C@@H](O)[C@@H](C)CC(C)=CC=C[C@H](OC)[C@H]([C@@H](C)[C@@H](O)[C@H](C)[C@@]2(O)C[C@@H](O)[C@H](C)[C@@H](C(C)C)O2)OC1=O as the molecule, how does the Potency read?
Answer: inactive

Question: For COc1ccc(CC2NCCc3cc(OC)c(OC)cc32)cc1OC (stereo not given), which Potency is on record?
Answer: inactive

Question: Which Potency does the source give for CCCCC(CC)COC(=O)c1ccccc1C(=O)OCC(CC)CCCC (stereo not given) here?
Answer: inactive

Question: For COc1ccc2c(c[n+](C)c3c4cc5c(cc4ccc23)OCO5)c1OC, which Potency is on record?
Answer: inactive

Question: With O=C1C(I)=CC(=C(c2cc(I)c(O)c(I)c2)c2ccccc2C(=O)O)C=C1I as the molecule, how does the Potency read?
Answer: inactive

Question: Which Potency does the source give for CCCC[N+]1(C)[C@H]2CC(OC(=O)[C@H](CO)c3ccccc3)C[C@H]1[C@H]1O[C@H]12 (stereo not given in full) here?
Answer: inactive

Question: For CCC1(CCC(C)C)C(=O)NC(=O)NC1=O, which Potency is on record?
Answer: inactive

Question: For C[C@]12N[C@H](Cc3ccccc31)c1ccccc12, which Potency is on record?
Answer: inactive

Question: With CC[N+]1(CCOC(=O)C(O)(c2ccccc2)c2ccccc2)CCCCC1 as the molecule, how does the Potency read?
Answer: inactive

Question: With C[C@]12CC[C@H]3[C@@H](CCC4=CC(=O)CC[C@@]43C)[C@H]1CC[C@H]2OC(=O)CCC1CCCC1 as the molecule, how does the Potency read?
Answer: inactive

Question: With CC(O)CN1CCN(CC(=O)[O-])CCN(CC(=O)[O-])CCN(CC(=O)[O-])CC1.[Gd+3] (stereo not given) as the molecule, how does the Potency read?
Answer: inactive

Question: With CC1(C)CC/C(=C/c2ccc(Cl)cc2)C1(O)Cn1cncn1 (stereo not given) as the molecule, how does the Potency read?
Answer: inactive

Question: For O=[N+]([O-])/N=C1\NCCN1Cc1ccc(Cl)nc1, which Potency is on record?
Answer: inactive

Question: With O=[N+]([O-])c1c(Cl)c(Cl)cc(Cl)c1Cl as the molecule, how does the Potency read?
Answer: inactive

Question: Which Potency does the source give for O=C(O)C(Cl)Cl here?
Answer: inactive

Question: With CC(=Cc1csc(C)n1)[C@@H]1C[C@H]2O[C@@H]2CCC[C@H](C)[C@@H](O)[C@@H](C)C(=O)C(C)(C)[C@@H](O)CC(=O)O1 as the molecule, how does the Potency read?
Answer: inactive

Question: For CCc1c(C(=O)C(N)=O)c2c(OCC(=O)O)cccc2n1Cc1ccccc1, which Potency is on record?
Answer: inactive

Question: Which Potency does the source give for NC(N)=NOCCC(N)C(=O)O (stereo not given) here?
Answer: inactive

Question: Which Potency does the source give for Nc1ccc(N=Nc2ccccc2)cc1 here?
Answer: 28.2 µM (active)
